The source of these data is the supplement of paper PMC11537057.

The structures appear in SMILES notation. Where a name gives a salt, the structure may show the parent alone. ± gives the standard deviation of the averaged measurements. The full ranking holds about 1,700 compounds; the median of “cell number in HSV-1-infected wells relative to infected DMSO wells (H2B-RFP signal)” is about 100, and the highest 2% start at about 140. Only a selection was taken, and the highest values are over-represented in it overall.

This test deals with A549 infected with HSV-1. Nature of the test: cell number in HSV-1-infected wells relative to infected DMSO wells (H2B-RFP signal); higher = more surviving cells (uninfected or antiviral-protected wells give about 200%; low = toxicity). To be noted: 10 µM; 48 h; MOI: 0.1. Here is the method: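 Selleck FDA-approved library (L1300) screened in duplicate at 10 µM on A549 H2B-mRuby cells in 384-well plates, infected with HSV-1 strain 17 YFP-ICP4 at MOI 0.1 one hour before drug addition. Imaged after 2 days at 37°C. Cell growth (H2B-RFP) and infection (ICP4-YFP) are expressed as % of DMSO-treated wells. Hits: growth >90% and infection <20% of DMSO.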
In the case of `N[C@@H](Cc1ccc(N(CCCl)CCCl)cc1)C(=O)O` [Melphalan], the “cell number in HSV-1-infected wells” value came out at 72.2 ± 27%.
Next, `CCOc1ccccc1OCCN[C@H](C)Cc1ccc(OC)c(S(N)(=O)=O)c1` [Tamsulosin hydrochloride]: 132 ± 8.6%.
As to `Cc1ccc2c(c1)[C@]13CCCC[C@@H]1[C@H](C2)N(C)CC3` [Dimemorfan phosphate], the “cell number in HSV-1-infected wells” value amounted to 127 ± 24%.
With `COc1ccc2c(c1)[C@]13CCCC[C@@H]1[C@H](C2)N(C)CC3` [Dextromethorphan hydrobromide hydrate], the “cell number in HSV-1-infected wells” value is 146 ± 7.2%.
For `C=C1/C(=C\C=C2/CCC[C@]3(C)[C@@H]([C@H](C)/C=C/[C@H](C)C(C)C)CC[C@@H]23)C[C@@H](O)C[C@@H]1O` [Doxercalciferol], the “cell number in HSV-1-infected wells” value amounted to 100 ± 23%.
Turning to `Nc1cc(C(Cl)=C(Cl)Cl)c(S(N)(=O)=O)cc1S(N)(=O)=O` [Clorsulon], the “cell number in HSV-1-infected wells” value was 114 ± 7.9%.
For the compound `CCc1c(C)[nH]c2c1C(=O)C(CN1CCOCC1)CC2` (stereo unspecified) [Molindone hydrochloride], the “cell number in HSV-1-infected wells” value was determined as 93 ± 20%.
Take `CO/N=C(\C(=O)N[C@@H]1C(=O)N2C(C(=O)O)=CCS[C@H]12)c1csc(N)n1` [Ceftizoxime]: the “cell number in HSV-1-infected wells” value was determined as 136 ± 15%.
As to `COc1ccccc1OCC(O)COC(N)=O` (stereo unspecified) [Methocarbamol], the “cell number in HSV-1-infected wells” value stood at 115 ± 1.9%.
As for `Cl.NCCCC[C@H](N)C(=O)O` [L-Lysine hydrochloride], the “cell number in HSV-1-infected wells” value is 123.8 ± 0.98%.
For `CC(=O)O[C@]1(C(C)=O)CC[C@H]2[C@@H]3C=C(Cl)C4=CC(=O)[C@@H]5C[C@@H]5[C@]4(C)[C@H]3CC[C@@]21C` [Cyproterone Acetate], the “cell number in HSV-1-infected wells” value is 118 ± 11%.
As to `CC(=O)O[C@]1(C(C)=O)CC[C@H]2[C@@H]3C=C(Cl)C4=CC(=O)CC[C@]4(C)[C@H]3CC[C@@]21C` [Chlormadinone acetate], the “cell number in HSV-1-infected wells” value came to 148 ± 5.6%.
Regarding `CC(=O)O[C@]1(C(C)=O)CC[C@H]2[C@@H]3C=C(C)C4=CC(=O)CC[C@]4(C)[C@H]3CC[C@@]21C` [Megestrol Acetate], the “cell number in HSV-1-infected wells” value was found to be 112 ± 9.4%.
For `CN1CCN(c2ccc(C(=O)Nc3n[nH]c4ccc(Cc5cc(F)cc(F)c5)cc34)c(NC3CCOCC3)c2)CC1` [Entrectinib (RXDX-101)], the “cell number in HSV-1-infected wells” value turned out to be 18 ± 8.2%.
On to `CCC/N=C1\S/C(=C\c2ccc(OC[C@H](O)CO)c(Cl)c2)C(=O)N1c1ccccc1C` [Ponesimod], for which the “cell number in HSV-1-infected wells” value was 17.2 ± 12%.
As to `CC(OC(=O)OC1CCCCC1)OC(=O)C1=C(CSc2nnnn2CCN(C)C)CS[C@@H]2[C@H](NC(=O)Cc3csc(N)n3)C(=O)N12` (stereo partly specified) [Cefotiam Hexetil Hydrochloride], the “cell number in HSV-1-infected wells” value was 76.7 ± 3.4%.
`CC(C)(CO)[C@@H](O)C(=O)NCCCO` [D panthenol]: the “cell number in HSV-1-infected wells” value was determined as 121 ± 46%.
`COc1c(N2C[C@@H]3CCCN[C@@H]3C2)c(F)cc2c(=O)c(C(=O)O)cn(C3CC3)c12` [Moxifloxacin HCl]: the “cell number in HSV-1-infected wells” value worked out at 87.9 ± 22%.
For `CNC1CCCN(c2c(F)cc3c(=O)c(C(=O)O)cn(C4CC4)c3c2OC)C1` (stereo unspecified) [Balofloxacin], the “cell number in HSV-1-infected wells” value is 117 ± 1.2%.
Consider `COc1c(N2C[C@@H]3CCCN[C@@H]3C2)c(F)cc2c(=O)c(C(=O)O)cn(C3CC3)c12` [Moxifloxacin], for which the “cell number in HSV-1-infected wells” value stood at 145 ± 32%.
With `COc1c(N2CCNC(C)C2)c(F)cc2c(=O)c(C(=O)O)cn(C3CC3)c12` (stereo unspecified) [Gatifloxacin], the “cell number in HSV-1-infected wells” value was determined as 108 ± 17%.
The value for `CCCN1CCCC[C@H]1C(=O)Nc1c(C)cccc1C` [Ropivacaine HCl] was 87.6 ± 6.9%; that for `CCCN1CCCC[C@H]1C(=O)Nc1c(C)cccc1C` [Ropivacaine] was 115 ± 7.2%; that for `[Cl][Mn][Cl]` [Manganese chloride] was 109 ± 4.5%.
For `CCOc1ccc(Cc2cc([C@@H]3O[C@H](SC)[C@@H](O)[C@H](O)[C@H]3O)ccc2Cl)cc1` [Sotagliflozin (LX4211)], the “cell number in HSV-1-infected wells” value worked out at 61.71 ± 0.063%.
`COc1cc2c(cc1OC)[C@H]1C[C@@H](OC(=O)[C@@H](N)C(C)C)[C@H](CC(C)C)CN1CC2` [Valbenazine tosylate]: the “cell number in HSV-1-infected wells” value is 134 ± 41%.
For `CCn1cc(C(=O)O)c(=O)c2cc(F)c(N3CCNCC3)cc21` [Norfloxacin], the “cell number in HSV-1-infected wells” value amounted to 97.4 ± 27%.
As for `CN1CCN(c2cc3c(cc2F)c(=O)c(C(=O)O)cn3-c2ccc(F)cc2)CC1` [Difloxacin HCl], the “cell number in HSV-1-infected wells” value came out at 129 ± 16%.
On to `CN1C[C@@H]2C[C@H]1CN2c1cc2c(cc1F)c(=O)c(C(=O)O)cn2C1CC1` [Danofloxacin Mesylate], for which the “cell number in HSV-1-infected wells” value amounted to 110.8 ± 1.1%.
Regarding `O=C(O)c1cn(C2CC2)c2cc(N3CCNCC3)c(F)cc2c1=O` [Ciprofloxacin hydrochloride hydrate], the “cell number in HSV-1-infected wells” value is 139 ± 2.3%.
The value for `O=C(O)c1cn(-c2ccc(F)cc2)c2cc(N3CCNCC3)c(F)cc2c1=O` [Sarafloxacin HCl] was 151 ± 7.2%.
The value for `CCN1CCN(c2cc3c(cc2F)c(=O)c(C(=O)O)cn3C2CC2)CC1` [Enrofloxacin] was 147 ± 8.9%; that for `NC(=O)c1cccc2cn(-c3ccc([C@@H]4CCCNC4)cc3)nc12` [Niraparib (MK-4827) tosylate] was 71.7 ± 13%; that for `NC(=O)c1cccc2cn(-c3ccc([C@@H]4CCCNC4)cc3)nc12` [Niraparib (MK-4827)] was 71.2 ± 3.2%.
The value for `C[C@H](CCC(=O)O)[C@H]1CC[C@H]2[C@@H]3CC[C@@H]4C[C@H](O)CC[C@]4(C)[C@H]3C[C@H](O)[C@]12C` [Deoxycholic acid] was 109 ± 44%; that for `COCC[n+]1c2c(n(Cc3cnccn3)c1C)C(=O)c1ccccc1C2=O` [YM155 (Sepantronium Bromide)] was 9.16 ± 6%; that for `CCN1CC(CCN2CCOCC2)C(c2ccccc2)(c2ccccc2)C1=O` (stereo unspecified) [Doxapram] was 96.5 ± 8.2%.
Regarding `CCN1CC(CCN2CCOCC2)C(c2ccccc2)(c2ccccc2)C1=O` (stereo unspecified) [Doxapram HCl], the “cell number in HSV-1-infected wells” value is 91.29 ± 0.3%.
The value for `CC(C)N(CCCCOCC(=O)NS(C)(=O)=O)c1cnc(-c2ccccc2)c(-c2ccccc2)n1` [Selexipag] was 80.8 ± 1.5%; that for `CN(C/C=C/C#CC(C)(C)C)Cc1cccc2ccccc12` [Terbinafine HCl] was 101 ± 9%.
Consider `CN(C/C=C/C#CC(C)(C)C)Cc1cccc2ccccc12` [Terbinafine], for which the “cell number in HSV-1-infected wells” value is 99.9 ± 40%.
Next, `OC[C@H]1O[C@H](O[C@H]2[C@H](O)[C@@H](O)C(O)O[C@@H]2CO)[C@H](O)[C@@H](O)[C@@H]1O` (mixture of isomers) [Maltose]: 117 ± 4.3%.
With `Cc1c(-c2cnccn2)ssc1=S` [Oltipraz], the “cell number in HSV-1-infected wells” value is 100 ± 4%.
With `C[C@@H](c1nc(-c2ccc(C#N)cc2)cs1)[C@](O)(Cn1cncn1)c1cc(F)ccc1F` [Isavuconazole], the “cell number in HSV-1-infected wells” value is 99.7 ± 21%.
Next, `CC(C)OC(=O)[C@H](C)N[P@](=O)(OC[C@H]1O[C@@H](n2ccc(=O)[nH]c2=O)[C@](C)(F)[C@@H]1O)Oc1ccccc1` [Sofosbuvir (PSI-7977, GS-7977)]: 73.7 ± 21%; `CC(C)OC(=O)OCOP(=O)(CO[C@H](C)Cn1cnc2c(N)ncnc21)OCOC(=O)OC(C)C` [Tenofovir Disoproxil Fumarate]: 147.7 ± 0.7%.
Turning to `C[C@H](Cn1cnc2c(N)ncnc21)OCP(=O)(O)O` [Tenofovir], the “cell number in HSV-1-infected wells” value is 79.9 ± 13%.
For `CC(C)(C)C(=O)OCOP(=O)(COCCn1cnc2c(N)ncnc21)OCOC(=O)C(C)(C)C` [Adefovir Dipivoxil], the “cell number in HSV-1-infected wells” value turned out to be 64.6 ± 8.8%.
Consider `CC(C)OC(=O)[C@H](C)N[P@](=O)(CO[C@H](C)Cn1cnc2c(N)ncnc21)Oc1ccccc1` [Tenofovir Alafenamide (GS-7340)], for which the “cell number in HSV-1-infected wells” value was found to be 189.3 ± 1.6%.
In the case of `O=c1oc2c(O)c(O)cc3c(=O)oc4c(O)c(O)cc1c4c23` [Ellagic acid], the “cell number in HSV-1-infected wells” value is 106 ± 2.3%.
With `N=C1CCCN1Cc1[nH]c(=O)[nH]c(=O)c1Cl` [Tipiracil hydrochloride], the “cell number in HSV-1-infected wells” value was 107 ± 1.8%.
Regarding `COC(=O)N[C@@H](C)CNc1nccc(-c2cn(C(C)C)nc2-c2cc(Cl)cc(NS(C)(=O)=O)c2F)n1` [Encorafenib (LGX818)], the “cell number in HSV-1-infected wells” value amounted to 124 ± 6.5%.
Take `CNCC[C@H](Oc1cccc2ccccc12)c1cccs1` [Duloxetine]: the “cell number in HSV-1-infected wells” value stood at 121.44 ± 0.086%.
As to `CNCC[C@H](Oc1cccc2ccccc12)c1cccs1` [Duloxetine HCl], the “cell number in HSV-1-infected wells” value was determined as 92.1 ± 10%.
For `CNC(=O)c1ccc(Nc2ncc(C(F)(F)F)c(NCc3nccnc3N(C)S(C)(=O)=O)n2)cc1`, the “cell number in HSV-1-infected wells” value turned out to be 27.6 ± 6.6%.
Regarding `CC(C)(Oc1ccc(Cl)cc1)C(=O)O` [Clofibric Acid], the “cell number in HSV-1-infected wells” value stood at 82.4 ± 11%.
In the case of `CC(C)(Oc1ccc(C(=O)c2ccc(Cl)cc2)cc1)C(=O)O` [Fenofibric acid], the “cell number in HSV-1-infected wells” value is 75.9 ± 3.5%.
`CC(C)(Oc1ccc(CCNC(=O)c2ccc(Cl)cc2)cc1)C(=O)O` [Bezafibrate]: the “cell number in HSV-1-infected wells” value worked out at 147 ± 48%.
As to `CC1(C)S[C@@H]2[C@H](NC(=O)COc3ccccc3)C(=O)N2[C@H]1C(=O)O` [Penicillin V potassium salt], the “cell number in HSV-1-infected wells” value is 86.4 ± 5.6%.
Turning to `Cc1cc(C)cc(OCC2CNC(=O)O2)c1` (stereo unspecified) [Metaxalone], the “cell number in HSV-1-infected wells” value is 132 ± 16%.
`Nc1nc2[nH]cc(CCc3ccc(C(=O)N[C@@H](CCC(=O)O)C(=O)O)cc3)c2c(=O)[nH]1` [Pemetrexed]: the “cell number in HSV-1-infected wells” value stood at 59.2 ± 18%.
Consider `Nc1nc2[nH]cc(CCc3ccc(C(=O)N[C@@H](CCC(=O)O)C(=O)O)cc3)c2c(=O)[nH]1` [Pemetrexed Disodium Hydrate], for which the “cell number in HSV-1-infected wells” value is 67 ± 22%.
On to `CC(=O)SCC(Cc1ccccc1)C(=O)NCC(=O)OCc1ccccc1` (stereo unspecified) [Racecadotril], for which the “cell number in HSV-1-infected wells” value was 96.3 ± 17%.
Next, `Cc1cc2c(cc1S(N)(=O)=O)S(=O)(=O)CCC2` [Meticrane]: 83.96 ± 0.47%; `CS(=O)(=O)c1cccc(C[C@H](NC(=O)c2c(Cl)cc3c(c2Cl)CCN(C(=O)c2ccc4ccoc4c2)C3)C(=O)O)c1` [Lifitegrast]: 104 ± 15%; `Cn1ncc(Cl)c1-c1cc(C(=O)N[C@H](CN)Cc2ccc(F)c(F)c2)oc1Cl`: 69.8 ± 17%.
Take `COc1cc2nccc(Oc3ccc(NC(=O)C4(C(=O)Nc5ccc(F)cc5)CC4)cc3)c2cc1OC`: the “cell number in HSV-1-infected wells” value came out at 72.2 ± 7.6%.
Turning to `COc1cc2nccc(Oc3ccc(NC(=O)NC4CC4)c(Cl)c3)c2cc1C(N)=O` [Lenvatinib (E7080)], the “cell number in HSV-1-infected wells” value stood at 104 ± 6%.
On to `COc1cc2nccc(Oc3ccc(NC(=O)Nc4cc(C)on4)c(Cl)c3)c2cc1OC` [Tivozanib (AV-951)], for which the “cell number in HSV-1-infected wells” value was found to be 117 ± 40%.
Next, `COc1cc2nccc(Oc3ccc(NC(=O)C4(C(=O)Nc5ccc(F)cc5)CC4)cc3)c2cc1OC` [Cabozantinib malate (XL184)]: 90.5 ± 47%.
For `COc1cc2nccc(Oc3ccc(NC(=O)NC4CC4)c(Cl)c3)c2cc1C(N)=O` [lenvatinib Mesylate], the “cell number in HSV-1-infected wells” value was determined as 144 ± 32%.
